Laboratory results published in PubChem BioAssay (NCI).
Compounds without any hit were thinned out: in the full panel of roughly 83,000, 20% have a hit.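 Percent growth is the endpoint: 0 to 100 indicates growth inhibition (40 means 60% inhibition), 0 means no net growth, and negative values indicate cell death.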 Active and inactive are the calls of the source. The calls were made as follows: active = growth percent below 10; inactive = the rest.

test system: HL-60(TB) leukemia; assay: NCI-60 one-dose screen, 48 h (100 = growth as untreated, 0 = no growth, -100 = all killed); settings: 10 µM unless noted

Row | Compound | growth
1 | CC1CCCN(CCCCCOc2ccc3oc4ccc(Cl)cc4c(=O)c3c2)C1 (stereo unspecified) | 48.6% (inactive)
2 | Clc1cc(Br)ccc1-c1ccc(CNCC2CCNCC2)o1 | 67.7% (inactive)
3 | FC(F)(F)c1ccc(CNc2ccc(Cc3c[nH]c4ncc(Cl)cc34)cn2)cn1 | 4.54% (active)
4 | c1ccc(Nc2nc(Nc3ccccc3)nc(Nc3ccccc3)n2)cc1 | 63.8% (inactive)
5 | ClC1=C(Cl)C(Cl)=C(Cl)C1=Cc1ccc(Cl)cc1Cl | -12.7% (active)
6 | O=C(CCCl)OCCOc1ccccc1 | 101% (inactive)
7 | O=C(c1ccc(Cl)cc1)c1ccccc1Cl | 96.4% (inactive)
8 | COc1ccc(NC(=O)c2sc3nc4c(cc3c2N)CCCC4)cc1 | -14.6% (active)
9 | O=C(Oc1cccc2ccccc12)c1ccccc1C(=O)c1ccccc1 | -8.79% (active)
10 | CC(C)(C)c1cc(C(=O)Nc2ccccc2C(=O)NCCN)cc(C(C)(C)C)c1 | -51.8% (active)
11 | Cc1ccc(S(=O)(=O)NCCCNc2nccc(-c3c(-c4ccccc4)nc4sccn34)n2)cc1 | -13.1% (active)
12 | CCOC(=O)CSc1nc2sc3c(c2c(=O)n1-c1ccc([N+](=O)[O-])cc1)CCCCC3 | 88.4% (inactive)
13 | CCN(CC)c1ccc(/C=C\c2cc(C)c3cc(C)ccc3n2)cc1 | 21.5% (inactive)
14 | CCOC(=O)c1ccc2c(c1)[n+](=O)c(C(C)=O)c(C(F)(F)F)n2[O-] | -65.9% (active)
15 | CCOC(=O)N1CCN(c2nc(Nc3cc(C)[nH]n3)c3ccccc3n2)CC1 | 26.3% (inactive)
16 | OC(c1ccccc1)(c1ccccc1)C(F)(F)F | 77.1% (inactive)
